Consider 15 compounds from PubChem BioAssay (NCI).

About 83,000 compounds went through this panel and 20% of them were active in at least one assay; those are over-represented in the sample as a whole.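 Each cell line was grown in a 96-well plate and treated with one concentration of compound for 48 hours. Values below 10 were considered active.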 A number with no mark means an inactive call. Calls of active or inactive are those of the source.

Among the test systems are T-47D breast; BT-549 breast; MDA-MB-435 melanoma; SW-620 colon; MCF7 breast; HCT-116 colon; HCC-2998 colon; KM12 colon.
Test in all cases: NCI-60 one-dose screen, 48 h (100 = growth as untreated, 0 = no growth, -100 = all killed)
Settings in all cases: 10 µM

For the compound `CC[C@@H](C(=O)[C@H](C)[C@H](O)[C@@H](C)[C@H]1O[C@H]([C@@H](CC)C(=O)O)CC[C@H]1C)C1O[C@]2(C=C[C@@H](O)[C@]3(CC[C@@](C)([C@H]4CC[C@](O)(CC)[C@H](C)O4)O3)O2)[C@H](C)C[C@@H]1C` (stereo not given in full), the growth with T-47D breast is 25.5%; with BT-549 breast it was 6.06% (active); with MDA-MB-435 melanoma, -16.3% (active); with SW-620 colon it was 24%; in the experiment with MCF7 breast it was 3.7% (active); with HCT-116 colon it was 22.2%. Moreover, the growth in the experiment with HCC-2998 colon was 8.29% (active); with KM12 colon, 24.5%.

Turning to `CCOC(=O)c1cocc1C(=O)O`, the growth was 104% in the experiment with T-47D breast; 108% in the experiment with BT-549 breast; 106% in the experiment with MDA-MB-435 melanoma; 103% with SW-620 colon; 101% with MCF7 breast; 103% in the experiment on HCT-116 colon. Besides, the growth in the experiment on HCC-2998 colon was 103%; with KM12 colon, 104%.

Take `CCC1NC(=O)c2cc(S(N)(=O)=O)c(Cl)cc2N1` (stereo not given): the growth in the experiment on T-47D breast is 104%; with BT-549 breast, 114%; with MDA-MB-435 melanoma it was 101%; in the experiment with SW-620 colon it was 108%; in the experiment with MCF7 breast it was 106%; with HCT-116 colon, 115%. Also, the growth with HCC-2998 colon was 105%; in the experiment on KM12 colon, 113%.

As to `Cc1c[nH]c(=O)n(Cc2nnc(CCC(=O)c3nc4ccccc4[nH]3)o2)c1=O`, the growth with T-47D breast was 34.3%; in the experiment with BT-549 breast it was 18.9%; in the experiment on MDA-MB-435 melanoma it was -45.8% (active); with SW-620 colon, 28.9%; with MCF7 breast it was 9.44% (active); in the experiment on HCT-116 colon it was 6.25% (active). The growth with HCC-2998 colon is -27.9% (active); with KM12 colon, 4.98% (active).

As for `Cn1c2ccccc2c2c3[nH][nH]c(=O)c3c3c4ccccc4[nH]c3c21`, the growth in the experiment on T-47D breast was 42.9%; in the experiment on BT-549 breast it was 20.5%; with MDA-MB-435 melanoma, 23.6%; with SW-620 colon, 20.7%; in the experiment on MCF7 breast, 5.82% (active); in the experiment with HCT-116 colon, -52.8% (active). The values for the growth with HCC-2998 colon and in the experiment with KM12 colon were 26.5% and 10.7%, respectively.

Consider `N#Cc1c(-c2ccc(Cl)cc2)n(O)c2ccccc12`, for which the growth with T-47D breast is 13.2%; in the experiment on BT-549 breast, 0.694% (active); in the experiment on MDA-MB-435 melanoma, 2.57% (active); with SW-620 colon, 15.3%; with MCF7 breast, 17.5%; in the experiment on HCT-116 colon, 12.9%. The growth in the experiment with HCC-2998 colon is 47.2%; in the experiment with KM12 colon, 15.9%.

Take `Cc1cc(CCNC=O)c(C)c2c1sc1ccccc12`: the growth was 92.8% in the experiment on T-47D breast; 96.9% with BT-549 breast; 94.5% in the experiment on MDA-MB-435 melanoma; 102% in the experiment on SW-620 colon; 100% with MCF7 breast; 94% with HCT-116 colon. Moreover, the values for the growth with HCC-2998 colon and in the experiment on KM12 colon were 104% and 103%, respectively.

Consider `CS(=O)(=O)c1nccc(-c2c(-c3cccc(OCCc4ccccc4)c3)nc3sccn23)n1`, for which the growth in the experiment on T-47D breast was 92.4%; in the experiment on BT-549 breast it was 116%; with MDA-MB-435 melanoma, 104%; in the experiment with SW-620 colon, 98.2%; in the experiment on MCF7 breast, 69.2%; in the experiment on HCT-116 colon, 83.9%. The growth with HCC-2998 colon was 109%; with KM12 colon, 104%.

Consider `O=C(O)c1cn(C2CC2)c2cc(N3CCN(C(=O)c4cc(-c5ccc(Cl)cc5)nc5ccccc45)CC3)c(F)cc2c1=O`, for which the growth is 86.7% in the experiment on T-47D breast; 83.5% in the experiment with BT-549 breast; 95.6% with MDA-MB-435 melanoma; 97.5% with SW-620 colon; 89.7% with MCF7 breast; 84.3% in the experiment with HCT-116 colon. For the same compound, the growth is 99.2% in the experiment on HCC-2998 colon and 102% with KM12 colon.

`CCC(=O)OC1CCC2C3CCC(=O)OC3C(C)(CCC(=O)O)CC12C` (stereo not given): the growth with T-47D breast was 37.7%; in the experiment with BT-549 breast it was -8.83% (active); in the experiment on MDA-MB-435 melanoma, -15.3% (active); in the experiment with SW-620 colon, -11.3% (active); with MCF7 breast, 30.9%; in the experiment with HCT-116 colon, 5.1% (active). The results for the growth in the experiment with HCC-2998 colon and with KM12 colon were 5.22% (active) and 25.7%, respectively.

As for `O=C1NC(=O)c2c(CCCSc3nc4ccccc4c(=O)n3CCc3ccccc3)cccc21`, the growth was 79.1% with T-47D breast; 92.6% in the experiment on BT-549 breast; 85.6% in the experiment with MDA-MB-435 melanoma; 98.8% with SW-620 colon; 83.5% with MCF7 breast; 80% in the experiment on HCT-116 colon. The growth in the experiment on HCC-2998 colon is 91.9%; in the experiment on KM12 colon, 100%.

With `COc1cc(C2C(C#N)=C(N)Oc3cc(O)ccc32)cc(OC)c1OC` (stereo not given), the growth in the experiment with T-47D breast is 16%; in the experiment with BT-549 breast, 58.5%; in the experiment with MDA-MB-435 melanoma it was -44.9% (active); in the experiment on SW-620 colon, 21.4%; in the experiment on MCF7 breast, 19.9%; with HCT-116 colon it was 17.8%. Moreover, the growth in the experiment on HCC-2998 colon is 27.6%; in the experiment on KM12 colon it was 15.8%.

Regarding `CCN(CC)CCOC(=O)c1cc(OCc2ccccc2)c(OCc2ccccc2)c(OCc2ccccc2)c1`, the growth is 66.8% with T-47D breast; 86.8% with BT-549 breast; 74.7% with MDA-MB-435 melanoma; 19.7% with SW-620 colon; 8.2% (active) in the experiment on MCF7 breast; 24% in the experiment on HCT-116 colon. Besides, the figures for the growth in the experiment with HCC-2998 colon and in the experiment with KM12 colon were 53.8% and 40.7%, respectively.

Consider `CC(C)(C)c1ccc(S(=O)(=O)N[C@H]2CC[C@H]3[C@@H]4CCc5cc(OS(=O)(=O)O)ccc5[C@H]4CC[C@]23C)cc1`, for which the growth in the experiment on T-47D breast was 19.9%; in the experiment with BT-549 breast, 47.5%; in the experiment with MDA-MB-435 melanoma it was 49.9%; in the experiment on SW-620 colon, 56.6%; with MCF7 breast, 15.3%; in the experiment on HCT-116 colon, 26.8%. Also, the growth is 73.2% in the experiment with HCC-2998 colon and 40.9% in the experiment on KM12 colon.

On to `CNC(=O)c1c(I)c(NC(C)=O)c(I)c(C(=O)O)c1I`, for which the growth in the experiment with T-47D breast was 117%; in the experiment with BT-549 breast, 113%; with MDA-MB-435 melanoma it was 103%; with SW-620 colon, 102%; in the experiment on MCF7 breast, 108%; in the experiment with HCT-116 colon, 121%. Moreover, the growth is 106% in the experiment on HCC-2998 colon and 109% with KM12 colon.
